# Source: PubChem
# In the library only some 10% were active in any assay of this set; here they are far more common.
# NIH3T3 tox: Cytotoxic Profiling in NIH 3T3 Cell Line of Diverse Libraries Using Quantitative High-Throughput Screening | NIH 3T3 viability, CellTiter-Glo ATP luminescence, 48-72 h | Potency, µM (titrated, usually from 96.7 µM), inactives show at the top dose activity change, negative = cytotoxicity, hits mostly inhibitors | 94,000 compounds, 4.3% hits; also: nearly all actives have a fitted effect of over 55% in size
#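 Viability of NIH 3T3 cells after 48 or 72 hr compound treatment at 37 °C was assessed by CellTiter-Glo, with luminescence imaged following a 10 min room-temperature step.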
# HEK293 tox: Cytotoxic Profiling in HEK 293 Cell Line of Diverse Libraries Using Quantitative High-Throughput Screening | HEK 293 viability, ATP luminescence (CellTiter-Glo), 48-72 h | Potency, µM (top dose mostly 115 µM), for the others: at the top dose activity change, negative = cytotoxicity, hits mostly inhibitors | 94,000 compounds, 6.6% hits | AID 1345083, 2018; also: nearly all actives have a fitted effect of over 60% in size
#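 250 HEK 293 cells/well; compound by pintool; incubated 48 or 72 hr at 37 degree Celsius; CellTiter-Glo added, 10 min RT, luminescence imaged.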
# Luciferase inh: Firefly luciferase inhibition profiling of diverse chemical library using quantitative high-throughput screening | purified P. pyralis luciferase, luminescence, biochemical | Potency, µM (doses to about 115 µM), hits mostly inhibitors | 76,000 compounds, 2.5% hits | AID 1347043, 2019; also: nearly all actives have a fitted effect of over 65% in size
#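 Purified 10nM P. pyralis luciferase with 10uM D-luciferin and 10uM ATP in 50mM Tris acetate pH 7.5, 10mM Mg acetate, 0.01% Tween-20, 0.05% BSA. qHTS titration; luminescence read by CCD imager.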
# GPT2 inhibitor: Primary qHTS assay for inhibitors of Glutamate pyruvate transaminase 2 (GPT2); Alanine aminotransferase 2 (Homo sapiens), Q8TD30; Recombinant GPT2, coupled pyruvate oxidase/HRP Amplex Red fluorescence; Potency, µM (highest dose often 57.7 µM), inactives show at the highest dose activity change, negative = inhibition, hits mostly inhibitors; 100,000 compounds, 0.25% hits; also: nearly all actives have a fitted effect of over 60% in size
#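 Recombinant GPT2 (10ng/uL) with 250uM a-KG and 2mM L-alanine, 30 min at room temperature, in HEPES pH 7.5 buffer. Pyruvate detected by pyruvate oxidase/HRP/Amplex Red fluorescence after 30 min in the dark; AOA (50uM) as positive control.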
# NPR1 antag: Natriuretic polypeptide receptor (hNpr1) antagonism - Primary qHTS | Atrial natriuretic peptide receptor 1 (Homo sapiens), P16066 | HEK293 hNpr1 GloSensor cGMP, ANP-stimulated luminescence | Potency, µM (titrated, usually from 46.3 µM), without a hit: at the top dose activity change, negative = inhibition, usual class: inhibitors | 76,000 compounds, 1.6% hits; calls by dose curve; also: nearly all actives have a fitted effect of over 60% in size
# Target sequence (P16066 whole entry, looked up): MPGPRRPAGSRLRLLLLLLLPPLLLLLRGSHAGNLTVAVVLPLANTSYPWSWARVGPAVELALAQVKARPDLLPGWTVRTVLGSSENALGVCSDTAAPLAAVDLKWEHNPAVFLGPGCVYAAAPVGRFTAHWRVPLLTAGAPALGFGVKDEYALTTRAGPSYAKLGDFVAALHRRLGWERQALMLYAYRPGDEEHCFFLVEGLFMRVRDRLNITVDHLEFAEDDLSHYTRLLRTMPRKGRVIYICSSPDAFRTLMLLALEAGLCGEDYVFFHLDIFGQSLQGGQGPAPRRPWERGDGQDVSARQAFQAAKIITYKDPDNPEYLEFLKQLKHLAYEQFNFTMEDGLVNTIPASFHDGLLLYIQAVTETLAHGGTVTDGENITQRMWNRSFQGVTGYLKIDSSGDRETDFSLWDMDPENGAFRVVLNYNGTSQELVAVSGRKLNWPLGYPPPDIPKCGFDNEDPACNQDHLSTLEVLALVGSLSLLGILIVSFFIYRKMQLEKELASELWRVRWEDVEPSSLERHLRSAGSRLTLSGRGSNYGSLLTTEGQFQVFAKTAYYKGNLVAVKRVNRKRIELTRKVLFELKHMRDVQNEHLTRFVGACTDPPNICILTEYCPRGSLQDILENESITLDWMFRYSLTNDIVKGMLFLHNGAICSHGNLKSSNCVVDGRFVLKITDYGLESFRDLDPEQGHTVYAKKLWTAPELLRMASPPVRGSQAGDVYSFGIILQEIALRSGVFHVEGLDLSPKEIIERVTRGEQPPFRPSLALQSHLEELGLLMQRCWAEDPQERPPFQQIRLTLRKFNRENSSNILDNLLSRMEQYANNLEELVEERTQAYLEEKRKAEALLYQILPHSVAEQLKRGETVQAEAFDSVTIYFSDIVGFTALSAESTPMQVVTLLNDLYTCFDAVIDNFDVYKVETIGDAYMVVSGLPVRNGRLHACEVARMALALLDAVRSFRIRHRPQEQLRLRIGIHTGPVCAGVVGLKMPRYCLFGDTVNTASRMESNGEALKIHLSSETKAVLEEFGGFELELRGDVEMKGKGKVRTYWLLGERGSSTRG
#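 HEK293 cells stably expressing human Npr1 and cGMP GloSensor pGS-40F, loaded 2 h with 2% GloSensor reagent, given compound 30 min at room temperature. Luminescence read before and 20 min after 0.1 nM hNppA.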
# Numbers without * were called inactive; i = inactive; u = inconclusive; x = no result given; ! = not active in a repeat; [ ] = dose if it differs, or a comment. Unless noted, calls follow the shape of the dose curve; as a rule, active = well fitted curve in the direction sought with a large enough effect; inconclusive = small, poorly fitted or top-dose-only effect, or another doubt; inactive = no such curve, though single readings can be large; an effect the other way counts as inactive or inconclusive. % is scaled to controls: 0 for no effect and ±100 for the full control effect; potency is read from the fitted curve at half-maximal effect.
SMILES,NIH3T3 tox,HEK293 tox,Luciferase inh,GPT2 inhibitor,NPR1 antag
COCCCNC(=O)c1cnc2n[nH]c(-c3ccccc3)c2n1,u,100µM*,i,u,-6%[70.6 µM]
O=C(NC[C@@H]1CCCN1)C1CCN(c2nc(-c3ccccc3)nc3c2CCC3)CC1,22µM*,32µM*,i,-4%,-6%
Cc1ccc(-c2cccc(CN3CCCC(NC(=O)C(C)(C)C)C3)c2)cc1Cl (centres undefined),-26%,u,x,x,x
C=CCNC(=O)[C@@H]1Cc2cn(Cc3ccncc3)c3cccc(c23)[C@H](CC(C)C)N1,u,35µM*,i,u,-26%[70.6 µM]
COc1ccc(CN2CCC3(C2)C(=NC2CCCCC2)NC(=O)N3c2cccc(OC)c2)cc1 (centres undefined),u,u,x,1%,x
Cc1ccc(C(=O)N2CCC3(CC2)CC(=O)c2ccc(Cl)cc2O3)cc1,35µM*,u,i,-33%,u
COCCN1CCOc2nc(-c3ccc(Oc4ccccc4)cc3)ncc2C1=O,u,56µM*,22µM*,-11%[88.5 µM],22µM*
Cc1cc(C)n(Cc2ccc(C(=O)N3CCC4(CC3)CCC(O)(CN(C)C)CC4)o2)n1,0%,5%,i,-8%,3%
CC(C)c1noc(-c2cn(C3CCCN(C(=O)c4ccc(C(C)(C)C)cc4)C3)nn2)n1 (centres undefined),-19%,u,i,u,u
CCNC(=O)N1CCCC(Cc2noc(-c3ccccc3)n2)C1 (centres undefined),-22%,32µM*,u,u,2%
COc1ccccc1-c1cc2c(nc1-c1ccccc1)nc(C(=O)NC1CCN(C)CC1)n2C,20µM*,35µM*,i,1%,-18%
O=C(NC1CCN(c2nccc(Nc3ccccc3F)n2)CC1)c1ccccc1F,u,u,x,-10%,x
N#Cc1cccc(-c2cn3cc(C(=O)NC4CCCCC4)nc3s2)c1,u,u,x,i,x
COc1ccc(-c2cc(C[C@@H]3CC[C@H](O)[C@@H](CN(Cc4ccccc4OC)Cc4ccccc4OC)O3)no2)cc1,u,u,u,-7%,10µM*
O=C(c1cn(CCC2CCCCN2Cc2cccnc2)nn1)N1CCOCC1 (centres undefined),-14%,-4%,x,4%,x
Cc1cc(C)cc(-c2ccc(CN3CCCC3C(=O)NCc3ccc(F)cc3)cc2)c1 (centres undefined),u,u,x,4%,x
COC(=O)CNC(=O)C1CCCCN1Cc1ccc(-c2ccsc2)cc1 (centres undefined),u,u,x,-6%,x
COc1ccc(-c2ccc3c(n2)CN(C)C(=O)CO3)cc1,100µM*,u,u,u,u
COCC1CN(C2CCC2)CC12CCN(C(=O)NCc1ccccc1)CC2 (centres undefined),-22%,u,i,i,-20%
O=C(NC1CCCC1)N1CC(Oc2ccc(-c3nc(-c4ccccc4)no3)cc2)C1,-21%,u,u,i,0.32µM*
O=C(NCc1ccccc1F)c1nc2sccn2c1-c1ccc(C(F)(F)F)cc1,u,32µM*,x,3%,x
COc1ccccc1C(=O)N1CCC2(CC1)OC(=O)N(Cc1csc(C)n1)C2(C)c1ccccc1 (centres undefined),u,-7%,i,2%,-1%
Cc1cccc(-c2noc([C@@H]3Cc4nc[nH]c4CN3C(=O)Nc3cccc(C#N)c3)n2)c1,63µM*,89µM*,35µM*,-4%[88.5 µM],-21%[70.6 µM]
COc1ccccc1Nc1ccnc(N2CCN(C(=O)c3ccc(F)cc3)CC2)n1,22µM*,50µM*,x,1%,x
O=C(NCc1ccc2c(c1)OCO2)c1nc(-c2cccc(C(F)(F)F)c2)c2cnccn12,i,-4%,i,4%,0%
SMILES,NIH3T3 tox,HEK293 tox,Luciferase inh,GPT2 inhibitor,NPR1 antag
O=C1N(Cc2cccnc2)C(=O)C2(CCN(Cc3cc(F)ccc3F)CC2)N1CCc1ccccc1,u,40µM*,i,-11%,2%
COc1ccc(Nc2ccnc(N3CCC(NC(=O)c4ccccc4F)CC3)n2)cc1,u,50µM*,x,-2%,x
CC(C)[C@@H]1C[C@@H]2C[C@@H](NCc3ccccc3)C[C@]2(c2ccccc2)CO1,u,79µM*,x,x,x
Cn1c(C(=O)NCCc2cnc[nH]2)nc2nc(-c3ccccc3)c(Cl)cc21,28µM*,u,u,i,-13%[70.6 µM]
O=C(NC1CCN(c2ccc3nnc(-c4ccccc4)n3n2)C1)c1ccc(Cl)cc1 (centres undefined),-23%,-18%,x,x,x
CC(C)C(=O)N1CCC2(CC1)OC(=O)N(Cc1ncccn1)C2(C)c1ccccc1 (centres undefined),89µM*,0%[172 µM],i,i,0%[70.6 µM]
O=C(c1cc2ccccc2[nH]1)N1CCC2(CC1)CN(c1ncccn1)CC2CO (centres undefined),u,79µM*,i,i,-12%
CC(=O)N1CCN(C(=O)C2(C)CCc3cnc(Nc4ccccc4)nc32)CC1 (centres undefined),u,-1%[172 µM],i,0%[88.5 µM],-3%[70.6 µM]
O=C(C[C@@H]1CCNC[C@@H]1Cc1cc(-c2ccccc2)on1)NCc1cccnc1,3%[174 µM],-15%[172 µM],i,i,2%[70.6 µM]
C#CCNC(=O)c1nc(-c2ccc(Cl)nc2)c2ccccn12,u,50µM*,x,-12%,x
O=C(c1cccc(Cl)c1)N1CCN(C(=O)c2nnn3c2COC(c2ccc(Cl)cc2)C3)CC1 (centres undefined),u,u,i,-11%,-18%
COCCn1c(=O)c(C(=O)NC(C)C)nc2cccnc21,-11%[138 µM],i,x,-7%[88.5 µM],x
CCCN(C)c1nccnc1OC1CCN(C(=O)CC)C1 (centres undefined),-19%,-5%,i,i,4%
